# Compounds with a hit are over-represented: about 5.3% of the library has one in this group of screens.
# Mot1-301 SUMO: inhibitors of SUMOylation pathway: yeast Mot1-301 growth rescue | S. cerevisiae Mot1-301 growth rescue, ATP luminescence, 38.5C; percent above DMSO median, 100 means doubled | growth rescue, % at 18.8 µM | actives 1% (n = 320,000) | AID 2716;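 active means every valid replicate shows activation above 250% relative to neutral control wells; inactive means the rest, any valid replicate at or below 250%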;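 further: OY570 slx delta 5 strain wells were the positive control but not used for scaling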
# PfM18AAP inh: PfM18AAP enzyme inhibition; recombinant PfM18AAP, H-Glu-NHMec fluorogenic cleavage; inhibition, % at 7.35 µM; actives 1.2% (n = 290,000);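 active means inhibition above the campaign mean inhibition over all tested compounds plus 3 SD, cut at about 28% in these data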;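 further: 0% = plate median of test compound wells and 100% = 2 mM ZnCl2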
# HIF act: HIF pathway transcriptional activation; U2OS HRE-luciferase reporter, luminescence; normalized: DMSO 0%, desferrioxamine 100%; activation, % at 7.5 µM (by protocol); actives 0.32% (n = 300,000); AID 1910;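 active means mean activation of at least 10% of the iron chelator positive control signal, with at least half of replicates also reaching 10%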
# ALR H2O2 inh: blocks human ALR sulfhydryl oxidase activity; actives 3.8% (n = 290,000); P55789; purified ALR, DTT oxidation, H2O2 HRP-luminol luminescence; inhibition, % (test concentration not listed); AID 485317;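 active means mean replicate inhibition above about 79%, with every replicate also reaching it, limit read from the data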
# Target sequence (P55789 whole entry, looked up): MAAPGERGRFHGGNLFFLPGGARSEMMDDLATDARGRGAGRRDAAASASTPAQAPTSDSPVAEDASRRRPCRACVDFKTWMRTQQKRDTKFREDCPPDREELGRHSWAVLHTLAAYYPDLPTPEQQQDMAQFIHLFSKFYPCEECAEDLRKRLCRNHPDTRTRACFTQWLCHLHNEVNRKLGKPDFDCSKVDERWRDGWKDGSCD
# Mot1 SUMO dose: yeast SUMO pathway inhibition in dose response; shares compounds with Mot1-301 SUMO; S. cerevisiae Mot1-301 galactose growth, ATP luminescence, 24 h; -100 = growth of slx-deleted rescue strain; growth activity, percent, % at 42 µM; 2,300 tested, under 10 active; AID 493004;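 active means Signal drops as the depositor expects, and the fitted half-maximal dose is no more than ten times the top valid tested dose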;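 further: more negative values mean stronger growth rescue toward the control strain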
# Active calls of the source: *; · = not tested or not shown; + = active, no number; [ ] = another dose, or the depositor's remark.
SMILES,Mot1-301 SUMO,PfM18AAP inh,HIF act,ALR H2O2 inh,Mot1 SUMO dose
Cc1ccc(C(=O)NCC(=O)Nc2ccc3c(c2)OCCO3)cc1,579.6*,·,1.1,-4.2,-0.1[21 µM]
Cc1ccc(S(=O)(=O)n2cccc2C)cc1,687.7*,·,-0.1,-9.3,0.2
COc1cccc(C2/C(=C(/O)c3ccccc3)C(=O)C(=O)N2Cc2ccco2)c1 (stereo not given),496.8*,2.9,0.4,-0.4,0.3
NC(=O)CC(NC(=O)Cc1cccc2ccccc12)c1ccc(NCCCN2CCCC2=O)c([N+](=O)[O-])c1 (stereo not given),+,2.1,-1.4,0.0,0.1
O=C(c1ccc2c(=O)n(Cc3ccccc3Cl)c(=S)[nH]c2c1)N1CCOCC1,422.5*,7.1,-0.2,9.9,0.6
CN(C)c1ccc(C(=O)N2CCCC(CCC(=O)N3CCN(c4ccccn4)CC3)C2)cc1 (stereo not given),553.6*,3.6,0.1,56.6,-0.1
COc1ccc(CCc2nnc(CCC(=O)NCCc3ncccc3C)o2)cc1,11.2,3.8,0.4,-22.0,·
COc1ccccc1C(=O)N(NC(=O)Oc1ccccc1)C(C)(C)C,549.2*,4.2,-0.3,-3.3,-0.4
CCN1C(=S)N[C@@H](CCc2ccccc2)C(C(=O)OC)=C1C,+,-3.1,1.2,-2.9,0.2
Cc1c(NC(=O)CN2C(=O)NC(C)(c3ccc(OC(F)F)cc3)C2=O)c(=O)n(-c2ccccc2)n1C (stereo not given),378.7*,·,-0.7,·,0.5
Cc1sc2nc(N)sc2c1C,+,6.1,·,49.3,0.4
CCN(CC)c1nc2c(c(=O)[nH]c(=O)n2C)n1CCOc1ccccc1,710.1*,3.0,-14.8,-8.5,0.3
Cc1ccnc(NC(=O)CC(c2ccccc2)c2ccccc2)n1,432.0*,-5.9,0.3,-9.4,0.6
CCOc1ccc(NC(=S)NNC(=S)Nc2cccc(C(F)(F)F)c2)cc1,-14.4,15.1,-0.2,-8.3,·
Cc1ccc(-n2c(CCC(=O)O)ccc2-c2cccs2)cc1C,-19.0,-4.5,0.8,·,·
CCOC(=O)c1cc(C(C)C)sc1NC(=O)COC(=O)CCS(=O)(=O)c1ccccc1,4.8,-0.3,-0.4,-1.5,·
C[C@H](NC(=O)N1CCn2c1nc1ccccc12)C(=O)NCC1CCCO1 (stereo not given in full),-17.4,0.3,-0.5,-7.0,·
CC1(C)C(C=C(Cl)Cl)C1C(=O)OCc1cccc(Oc2ccccc2)c1 (stereo not given),463.4*,·,·,1.7,0.8
COc1cc2c(cc1OC)C(c1ccccc1[N+](=O)[O-])N(C(C)=O)CC2 (stereo not given),383.6*,7.0,-0.3,5.7,0.2
O=C(O)C1C(c2ccccc2)C(C(=O)N2CCOCC2)C1c1ccccc1 (stereo not given),1.5,-2.0,0.0,-0.3,·
COC(=O)C(C)n1cnc2c(nnn2-c2cccc(OC)c2)c1=O (stereo not given),3.8,2.4,3.7,-16.4,·
CC(=O)Nc1ccc(C(=O)NNC(=O)C2C3CCCCC32)cc1 (stereo not given),-2.8,-12.0,0.1,-5.5,·
CC(C(=O)NCc1cccs1)N1C(=O)c2ccccc2C1=O (stereo not given),11.1,0.1,0.0,-17.2,·
Oc1c(Br)cc(Cl)cc1C=Nc1ccccc1Br,634.4*,-9.8,-0.5,28.4,1.0
COc1ccc(NC(=O)CSc2nc(N)c(C#N)cc2C#N)cc1,9.0,-0.7,0.2,-8.0,·
SMILES,Mot1-301 SUMO,PfM18AAP inh,HIF act,ALR H2O2 inh,Mot1 SUMO dose
CCOC(=O)c1cc2c(ccn2-c2ccc(F)cc2)n1CC(=O)N1CCN(C(=O)c2ccco2)CC1,377.6*,-10.8,0.1,-1.5,-0.7
CCc1nc2cccnc2n1-c1ccc(CC(=O)NC(C)CC)cc1 (stereo not given),21.9,2.3,-0.3,-7.6,·
Cc1ccc(S(=O)(=O)N2CCCOC2CNC(=O)C(=O)NCCc2c[nH]c3ccccc23)cc1 (stereo not given),-19.0,0.7,-1.2,-7.3,·
CN(c1ccc(C(=O)COC(=O)C2CC2)cc1)S(C)(=O)=O,-4.8,·,·,-10.3,·
NNC(=O)c1nc[nH]c1C(=O)Nc1ccccc1[N+](=O)[O-],-0.3,-9.5,0.0,-1.1,·
CC(C)(C)CC(=O)Nc1cc(S(=O)(=O)N2CCOCC2)ccc1N1CCCC1,508.4*,1.1,-0.2,-3.2,0.4
CCn1ncc(Br)c1C(=O)Nc1ccc(OC(F)(F)F)cc1,450.7*,-2.5,0.1,0.5,-0.7
Cc1nc2c3ccccc3nc(NNC(=O)CCC(=O)N3CCCC(C)C3)n2n1 (stereo not given),455.0*,9.0,0.2,4.2,0.0
Cc1ccc(CCSc2ccc(C(C)C)cc2)cn1,86.7,-15.6,0.3,50.7,·
O=C(N/N=C/c1ccc(Cl)s1)c1ccccc1[N+](=O)[O-],805.0*,-2.6,-0.3,4.4,0.7
COCCNC(=O)c1onc(CSc2cc(C)cc(C)c2)c1C(=O)O,-15.4,5.9,0.3,42.0,·
O=C(O)C1Sc2[nH]c(=O)sc2C2c3cc(Br)ccc3OC(=O)C12 (stereo not given),-4.9,13.3,0.1,·,·
CN1CCCCC1=NCCCn1cnc2c1c(=O)n(C)c(=O)n2C,601.9*,4.9,-0.4,-1.2,0.5
O=C(NCC1CCN(Cc2ccccc2F)CC1)Nc1cc(F)ccc1F,-15.8,-6.6,-16.9,-9.4,·
CCCCN(Cc1ccccc1)S(=O)(=O)c1cc(Br)cc2c1N(C(C)=O)C(C)C2 (stereo not given),21.8,5.1,-0.2,1.7,·
CC1(C)CC(=O)C(C=Nc2ccc3[nH]ncc3c2)=C(O)C1,10.4,-2.6,0.3,8.5,·
CS(=O)(=O)c1ccc(Cl)c(NC(=O)c2ccc3ccccc3c2)c1,+,1.1,-0.2,-4.2,0.4
CCC1CCCCN1S(=O)(=O)c1ccc(NC(=O)c2ccncc2)cc1 (stereo not given),140.4,2.2,0.1,-18.3,·
Nc1ccnc(=O)[nH]1,654.0*,·,-0.1,-12.5,0.2
COc1cc(C(=O)NCCC2=CCCCC2)ccc1OC1CCN(C(C)=O)CC1,546.8*,1.1,-0.1,3.2,1.1
COc1ccc(-c2cc(=O)c3c(O)cc(O)cc3o2)cc1,106.6,·,·,0.8,·
CCOc1ccc(C(=O)Nc2ccc(CN3CCOCC3)cc2)cc1Br,364.9*,2.6,0.4,-8.2,0.5[21 µM]
COc1ccc(CC(=O)NNS(=O)(=O)c2ccc([N+](=O)[O-])cc2)cc1OC,-10.6,-4.9,0.4,·,·
CCOC(=O)C1CCN(C(=O)c2ccccc2NC(=O)C2=C(C)OCCS2)CC1,-5.1,-0.1,0.3,5.3,·
Cc1ccc(C(C(=O)Nc2ccc3c(c2)OCO3)N(C)C(=O)Cc2c[nH]c3ccccc23)cc1 (stereo not given),756.0*,-0.4,1.3,-26.8,0.5
SMILES,Mot1-301 SUMO,PfM18AAP inh,HIF act,ALR H2O2 inh,Mot1 SUMO dose
Cc1ccc(NC(=O)CSc2nnc(CN3CCOCC3)n2C)cc1C,4.6,-1.7,-0.6,·,·
COC(=O)NNC(=O)COc1ccc2ccccc2c1Br,-5.2,1.5,0.6,-18.9,·
CSc1ccc(/C=N/NC(=O)CN2CCN(Cc3ccccc3Cl)CC2)cc1,144.6,3.1,-0.2,·,·
COc1cc(NC(=O)c2cc(Cl)ccc2Cl)ccc1-c1cc2ccccc2oc1=O,405.8*,3.8,0.0,0.3,0.4
CC(C)(C)OC(=O)N[C@@H](C(=O)OC(C)(C)C)c1ccc2ccccc2c1,13.2,·,·,-6.3,·
CCOc1ccccc1N(C(=O)c1snc(C(N)=O)c1N)C(CC)C(=O)NC1CCCC1 (stereo not given),577.5*,4.3,-0.3,·,0.2
